Measurements published in publication PMC7862700, “An all-to-all approach to the identification of sequence-specific readers for epigenetic DNA modifications on cytosine”.

Experiments:
Test in all cases: DAPPL (digital affinity profiling via proximity ligation, sequencing); 10 mM Tris-HCl pH 7.5, 50 mM NaCl, 1 mM DTT, 4% glycerol, room temperature, 30 min; GST-TFs on glutathione beads, 16-mer random dsDNA library, 0.1% formaldehyde crosslink after washing; high values mean tight binding
Details in all cases: protein: recombinant; tags: N-terminal GST; dsDNA, one strand shown
FLI1 = molecular target: T1, FLI1 (Homo sapiens, UniProt Q01543 1-452)
T1 sequence: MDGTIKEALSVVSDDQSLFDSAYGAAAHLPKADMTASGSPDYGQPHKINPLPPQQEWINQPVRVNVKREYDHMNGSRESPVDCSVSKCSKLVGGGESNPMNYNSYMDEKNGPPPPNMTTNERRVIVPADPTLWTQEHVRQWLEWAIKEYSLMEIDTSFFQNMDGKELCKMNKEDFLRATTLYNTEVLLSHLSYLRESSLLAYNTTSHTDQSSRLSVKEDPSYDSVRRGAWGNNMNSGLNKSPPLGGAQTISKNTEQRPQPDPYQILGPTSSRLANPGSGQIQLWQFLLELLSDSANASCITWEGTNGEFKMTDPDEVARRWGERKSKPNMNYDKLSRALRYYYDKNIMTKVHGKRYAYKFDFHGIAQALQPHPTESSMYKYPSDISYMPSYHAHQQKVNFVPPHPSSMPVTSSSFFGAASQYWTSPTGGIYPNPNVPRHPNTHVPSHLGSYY
Summary of the method: (§1)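 In yeast, human transcription factors were expressed with a GST fusion, then pulled down on glutathione beads and given DNA barcodes. Pooled with a tag-only sample, they were exposed to 200 nmole of a 16-mer random double-stranded DNA library (Tris/NaCl/DTT/glycerol buffer, room temperature, 30 min), washed, crosslinked with 0.1% formaldehyde, proximity-ligated using BsaI/T4 ligase for 1 h at 37 °C, PCR-amplified and read on an Illumina NextSeq500. Each hexamer's frequency of reads for a factor, divided by the matching frequency for the tag-only sample, gives the binding signal.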

ETV1 = ETV1 (Homo sapiens, UniProt P50549 1-477)
Summary of the method: as §1

ERF = molecular target: T2, ERF (Homo sapiens, UniProt P50548 1-548)
T2 sequence: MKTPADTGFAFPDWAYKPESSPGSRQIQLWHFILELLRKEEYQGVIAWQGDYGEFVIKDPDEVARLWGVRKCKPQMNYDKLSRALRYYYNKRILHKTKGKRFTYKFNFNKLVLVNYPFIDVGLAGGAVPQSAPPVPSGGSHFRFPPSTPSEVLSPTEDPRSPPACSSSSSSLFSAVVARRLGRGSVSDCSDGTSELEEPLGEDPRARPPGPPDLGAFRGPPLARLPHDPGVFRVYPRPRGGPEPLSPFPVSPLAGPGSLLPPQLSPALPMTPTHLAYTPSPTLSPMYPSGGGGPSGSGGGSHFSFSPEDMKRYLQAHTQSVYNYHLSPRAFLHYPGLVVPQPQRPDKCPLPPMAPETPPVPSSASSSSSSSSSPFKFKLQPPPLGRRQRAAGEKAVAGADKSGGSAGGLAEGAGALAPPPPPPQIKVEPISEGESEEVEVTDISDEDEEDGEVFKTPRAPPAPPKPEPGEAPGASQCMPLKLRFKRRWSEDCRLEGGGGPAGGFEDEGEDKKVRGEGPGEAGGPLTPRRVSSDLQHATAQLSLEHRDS
Summary of the method: as §1

ETV7 = molecular target: T3, ETV7 (Homo sapiens, UniProt Q9Y603 1-341)
T3 sequence: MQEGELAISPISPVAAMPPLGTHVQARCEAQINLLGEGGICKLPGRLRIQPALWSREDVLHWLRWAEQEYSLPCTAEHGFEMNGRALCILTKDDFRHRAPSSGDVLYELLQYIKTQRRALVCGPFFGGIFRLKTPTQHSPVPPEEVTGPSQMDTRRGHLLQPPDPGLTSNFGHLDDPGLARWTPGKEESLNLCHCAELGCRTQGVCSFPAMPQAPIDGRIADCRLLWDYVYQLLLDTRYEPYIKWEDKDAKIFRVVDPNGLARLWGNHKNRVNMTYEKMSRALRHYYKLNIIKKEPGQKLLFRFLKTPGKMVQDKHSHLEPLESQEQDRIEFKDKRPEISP
Summary of the method: as §1

ELK1 = molecular target: T4, ELK1 (Homo sapiens, UniProt P19419 1-428)
T4 sequence: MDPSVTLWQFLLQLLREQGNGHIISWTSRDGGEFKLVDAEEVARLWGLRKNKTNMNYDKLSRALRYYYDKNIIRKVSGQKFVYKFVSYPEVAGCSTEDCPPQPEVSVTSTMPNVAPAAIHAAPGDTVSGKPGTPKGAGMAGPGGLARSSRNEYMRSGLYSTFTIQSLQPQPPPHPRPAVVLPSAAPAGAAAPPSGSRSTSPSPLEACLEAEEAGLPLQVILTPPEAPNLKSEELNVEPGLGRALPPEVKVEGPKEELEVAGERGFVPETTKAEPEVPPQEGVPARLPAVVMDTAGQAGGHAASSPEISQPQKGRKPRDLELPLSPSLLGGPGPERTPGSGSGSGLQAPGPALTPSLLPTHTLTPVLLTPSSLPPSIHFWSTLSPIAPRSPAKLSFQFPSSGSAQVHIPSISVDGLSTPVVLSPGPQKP
Summary of the method: as §1

ERG = molecular target: T5, ERG (Homo sapiens, UniProt P11308 1-479)
T5 sequence: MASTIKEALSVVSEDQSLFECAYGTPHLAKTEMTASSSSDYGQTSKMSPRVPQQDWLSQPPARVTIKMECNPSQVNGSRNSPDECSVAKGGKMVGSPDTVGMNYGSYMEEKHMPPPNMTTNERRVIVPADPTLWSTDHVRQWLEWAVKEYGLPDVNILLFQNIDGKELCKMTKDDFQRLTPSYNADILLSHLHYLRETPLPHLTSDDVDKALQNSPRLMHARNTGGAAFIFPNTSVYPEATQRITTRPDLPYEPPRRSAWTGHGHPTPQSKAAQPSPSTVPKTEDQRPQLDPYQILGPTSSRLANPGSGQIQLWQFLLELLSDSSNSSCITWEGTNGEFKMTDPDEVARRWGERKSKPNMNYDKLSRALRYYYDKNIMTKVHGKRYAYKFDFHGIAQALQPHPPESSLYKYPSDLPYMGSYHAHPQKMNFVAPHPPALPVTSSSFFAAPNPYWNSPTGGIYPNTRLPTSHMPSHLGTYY
Summary of the method: as §1

ELF1 = ELF1 (Homo sapiens, UniProt P32519 1-619)
Summary of the method: as §1

EHF = molecular target: T6, EHF (Homo sapiens, UniProt Q9NZC4 1-300)
T6 sequence: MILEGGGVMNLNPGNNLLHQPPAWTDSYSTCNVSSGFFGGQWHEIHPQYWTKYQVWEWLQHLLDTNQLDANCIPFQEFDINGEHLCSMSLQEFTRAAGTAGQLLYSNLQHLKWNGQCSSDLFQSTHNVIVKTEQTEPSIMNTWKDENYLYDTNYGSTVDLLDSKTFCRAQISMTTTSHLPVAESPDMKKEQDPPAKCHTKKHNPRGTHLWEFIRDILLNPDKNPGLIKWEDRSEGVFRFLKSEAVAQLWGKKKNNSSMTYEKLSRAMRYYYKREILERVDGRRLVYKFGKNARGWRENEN
Summary of the method: as §1

ELK3 = molecular target: T7, ELK3 (Homo sapiens, UniProt P41970 1-407)
T7 sequence: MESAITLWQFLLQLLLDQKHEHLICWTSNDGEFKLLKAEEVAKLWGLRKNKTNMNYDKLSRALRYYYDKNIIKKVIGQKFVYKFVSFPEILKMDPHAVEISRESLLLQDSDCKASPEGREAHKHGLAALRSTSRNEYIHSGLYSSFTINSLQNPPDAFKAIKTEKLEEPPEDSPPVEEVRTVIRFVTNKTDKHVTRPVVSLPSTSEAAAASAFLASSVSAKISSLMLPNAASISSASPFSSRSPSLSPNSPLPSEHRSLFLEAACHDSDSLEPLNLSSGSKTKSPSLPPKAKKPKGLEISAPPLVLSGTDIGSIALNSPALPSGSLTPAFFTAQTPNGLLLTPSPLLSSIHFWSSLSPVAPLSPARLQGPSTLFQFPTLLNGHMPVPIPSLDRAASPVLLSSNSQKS
Summary of the method: as §1

FEV = molecular target: T8, FEV (Homo sapiens, UniProt Q99581 1-238)
T8 sequence: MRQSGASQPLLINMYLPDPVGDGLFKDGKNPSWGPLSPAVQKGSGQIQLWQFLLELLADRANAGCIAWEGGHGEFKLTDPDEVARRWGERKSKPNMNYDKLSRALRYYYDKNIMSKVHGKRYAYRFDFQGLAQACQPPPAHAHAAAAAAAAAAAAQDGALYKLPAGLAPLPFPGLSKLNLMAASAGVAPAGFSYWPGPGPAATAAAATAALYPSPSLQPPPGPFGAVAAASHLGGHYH
Summary of the method: as §1

ETV3L = molecular target: T9, ETV3L (Homo sapiens, UniProt Q6ZN32 1-361)
T9 sequence: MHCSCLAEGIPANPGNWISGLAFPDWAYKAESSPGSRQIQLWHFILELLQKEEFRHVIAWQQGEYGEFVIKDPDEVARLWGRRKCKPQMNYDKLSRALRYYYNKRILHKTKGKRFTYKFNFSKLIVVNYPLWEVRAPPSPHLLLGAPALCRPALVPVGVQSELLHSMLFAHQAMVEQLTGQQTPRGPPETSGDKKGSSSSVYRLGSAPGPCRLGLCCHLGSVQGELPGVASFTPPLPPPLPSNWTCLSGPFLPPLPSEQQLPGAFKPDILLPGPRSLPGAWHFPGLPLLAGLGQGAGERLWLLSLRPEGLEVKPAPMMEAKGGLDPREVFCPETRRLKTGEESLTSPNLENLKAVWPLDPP
Summary of the method: as §1

ETS2 = molecular target: T10, ETS2 (Homo sapiens, UniProt P15036 1-469)
T10 sequence: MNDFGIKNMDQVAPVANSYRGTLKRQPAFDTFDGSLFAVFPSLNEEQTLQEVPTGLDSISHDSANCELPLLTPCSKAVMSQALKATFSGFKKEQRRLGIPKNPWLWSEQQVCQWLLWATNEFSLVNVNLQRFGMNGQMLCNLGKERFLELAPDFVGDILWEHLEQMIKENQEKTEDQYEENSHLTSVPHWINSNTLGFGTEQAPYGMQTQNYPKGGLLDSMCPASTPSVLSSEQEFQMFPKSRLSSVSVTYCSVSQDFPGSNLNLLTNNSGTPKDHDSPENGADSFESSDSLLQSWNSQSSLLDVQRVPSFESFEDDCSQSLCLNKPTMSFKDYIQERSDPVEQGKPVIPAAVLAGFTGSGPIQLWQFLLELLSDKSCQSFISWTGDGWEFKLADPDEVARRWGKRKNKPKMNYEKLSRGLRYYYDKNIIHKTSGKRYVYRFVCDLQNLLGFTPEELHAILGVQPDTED
Summary of the method: as §1

ELF5 = molecular target: T11, ELF5 (Homo sapiens, UniProt Q9UKW6-2 1-255)
T11 sequence: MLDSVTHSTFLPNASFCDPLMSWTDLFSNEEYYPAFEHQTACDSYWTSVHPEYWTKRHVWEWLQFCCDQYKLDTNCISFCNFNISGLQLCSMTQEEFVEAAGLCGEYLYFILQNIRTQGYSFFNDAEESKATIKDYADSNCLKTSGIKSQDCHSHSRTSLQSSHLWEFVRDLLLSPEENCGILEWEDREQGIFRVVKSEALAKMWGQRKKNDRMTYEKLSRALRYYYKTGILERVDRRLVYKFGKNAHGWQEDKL
Summary of the method: as §1

ETV3 = molecular target: T12, ETV3 (Homo sapiens, UniProt P41162-2 1-143)
T12 sequence: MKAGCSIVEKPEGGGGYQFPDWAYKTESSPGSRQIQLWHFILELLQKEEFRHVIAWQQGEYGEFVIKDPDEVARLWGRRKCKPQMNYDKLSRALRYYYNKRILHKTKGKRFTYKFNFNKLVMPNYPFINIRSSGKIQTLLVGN
Summary of the method: as §1

Sequence of ETV1 (P50549 whole entry): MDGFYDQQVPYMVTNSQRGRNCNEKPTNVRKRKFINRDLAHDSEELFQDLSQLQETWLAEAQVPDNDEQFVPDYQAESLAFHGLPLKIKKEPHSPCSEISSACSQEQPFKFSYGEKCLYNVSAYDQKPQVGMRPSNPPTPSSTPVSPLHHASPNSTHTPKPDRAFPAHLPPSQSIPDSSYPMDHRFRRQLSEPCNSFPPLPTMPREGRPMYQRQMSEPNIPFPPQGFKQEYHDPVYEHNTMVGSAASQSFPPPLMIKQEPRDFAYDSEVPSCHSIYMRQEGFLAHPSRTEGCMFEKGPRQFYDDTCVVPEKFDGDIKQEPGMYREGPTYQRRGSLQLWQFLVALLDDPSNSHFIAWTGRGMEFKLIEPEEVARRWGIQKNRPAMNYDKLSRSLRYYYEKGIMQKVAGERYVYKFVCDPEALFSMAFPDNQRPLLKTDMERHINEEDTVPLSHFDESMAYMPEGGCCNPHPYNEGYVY
Sequence of ELF1 (P32519 whole entry): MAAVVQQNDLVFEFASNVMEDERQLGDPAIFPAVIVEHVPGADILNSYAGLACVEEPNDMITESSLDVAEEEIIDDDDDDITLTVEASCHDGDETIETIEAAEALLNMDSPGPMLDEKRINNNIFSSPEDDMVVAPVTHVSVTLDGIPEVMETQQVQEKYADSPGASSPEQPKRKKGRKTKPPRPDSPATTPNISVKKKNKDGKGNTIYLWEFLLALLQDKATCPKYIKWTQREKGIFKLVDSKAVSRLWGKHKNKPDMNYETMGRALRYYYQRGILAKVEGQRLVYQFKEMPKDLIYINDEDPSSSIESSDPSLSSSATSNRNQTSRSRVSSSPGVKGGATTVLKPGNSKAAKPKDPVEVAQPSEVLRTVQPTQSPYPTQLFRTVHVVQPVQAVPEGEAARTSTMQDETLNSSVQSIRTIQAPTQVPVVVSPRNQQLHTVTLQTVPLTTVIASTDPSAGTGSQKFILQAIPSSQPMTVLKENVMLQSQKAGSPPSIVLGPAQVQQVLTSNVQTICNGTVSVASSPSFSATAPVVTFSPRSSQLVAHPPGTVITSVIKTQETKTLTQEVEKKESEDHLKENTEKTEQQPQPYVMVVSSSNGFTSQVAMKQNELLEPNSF

Sequence: CGTTGG
- binding signal (FLI1): 1.08 fold enrichment (6-mer frequency, TF over GST control)
- binding signal (ETV1): 1.01 fold enrichment (6-mer frequency, TF over GST control)
- binding signal (ERF): 1.07 fold enrichment (6-mer frequency, TF over GST control)
- binding signal (ETV7): 1.07 fold enrichment (6-mer frequency, TF over GST control)

Sequence: CGCACA
- binding signal (FLI1): 1.01 fold enrichment (6-mer frequency, TF over GST control)
- binding signal (ELK1): 1.08 fold enrichment (6-mer frequency, TF over GST control)
- binding signal (ERG): 1.02 fold enrichment (6-mer frequency, TF over GST control)
- binding signal (ELF1): 1.05 fold enrichment (6-mer frequency, TF over GST control)
- binding signal (EHF): 1.03 fold enrichment (6-mer frequency, TF over GST control)
- binding signal (ELK3): 1.02 fold enrichment (6-mer frequency, TF over GST control)
- binding signal (FEV): 1.02 fold enrichment (6-mer frequency, TF over GST control)
- binding signal (ETV1): 1.01 fold enrichment (6-mer frequency, TF over GST control)
- binding signal (ERF): 1.07 fold enrichment (6-mer frequency, TF over GST control)
- binding signal (ETV3L): 1.04 fold enrichment (6-mer frequency, TF over GST control)
- binding signal (ETS2): 1.04 fold enrichment (6-mer frequency, TF over GST control)
- binding signal (ELF5): 1.04 fold enrichment (6-mer frequency, TF over GST control)
- binding signal (ETV3): 1.03 fold enrichment (6-mer frequency, TF over GST control)
